What all share (test): NCI-60 one-dose screen, 48 h (100 = growth as untreated, 0 = no growth, -100 = all killed)
Common to all, as to settings: 10 µM unless noted

For experiment [1], the system named is NCI-H23 lung.
The subject of experiment [2] is NCI-H226 lung.
The test system of experiment [3] is NCI-H322M lung.
The subject of experiment [4] is HOP-62 NSCLC.
For experiment [5], the system named is NCI-H460 lung.
Experiment [6] relates to HOP-92 NSCLC.
The subject of experiment [7] is NCI-H522 lung.
Experiment [8] relates to A549/ATCC NSCLC.
In experiment [9] the test system is 786-0 renal.
Experiment [10] deals with COLO 205 colon.

The values below come from PubChem BioAssay (NCI).

About 83,000 compounds went through this panel and 20% of them were active in at least one assay; those are over-represented in the sample as a whole.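 Single-dose data. Exposure time 48 hours. Values below 10 considered active.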 Values without a mark were called inactive. Calls of active or inactive are those of the source.

For the molecule `COc1cccc(/C=C/C(=O)c2cccc(Nc3nc(Nc4ccccc4)nc(Nc4ccccc4)n3)c2)c1`, the growth in experiment [1] was 82.2%; in experiment [2] it was 94.2%; in experiment [3] it was 86.6%; in experiment [4] it was 79.2%; in experiment [5], 91.9%; in experiment [6], 17.7%. Further, the growth in experiment [7] was 85.6%; in experiment [8] it was 68.5%; in experiment [9] it was 89%; in experiment [10], 87.5%.

Regarding `c1ccc2c(c1)CCCc1nnc3nc4ccccc4n3c1-2`, the growth is 46.7% in [1]; 51.2% in [2]; 48.2% in [3]; 34.8% in experiment [4]; 25.8% in experiment [5]; -2.09% (active) in [6]. The growth in experiment [7] was 55.6%; in experiment [8], 29.9%; in [9], 34.2%; in [10] it was 12%.

Regarding `CCN(CC)CCN1C(=O)c2c(c(C)c3c(oc4ccc(OC)cc43)c2C)C1=O`, the growth in experiment [1] was 97.9%; in [2], 14.3%; in [3], 95.2%; in [4], 93.7%; in experiment [5], 74.3%; in experiment [6], 84.7%. In addition, the growth in experiment [7] was 95%; in experiment [8], 94.5%; in experiment [9] it was -30% (active); in experiment [10], 96.1%.

Consider `Cn1cc(-c2csc(-c3cn(CCCN4CCOCC4)c4ccccc34)n2)c2cccnc21`, for which the growth in experiment [1] was 88.3%; in experiment [2], 75.7%; in [3], 95.6%; in experiment [4], 97.4%; in experiment [5] it was 88.5%; in experiment [6], 67.7%. Besides, the growth was 67.9% in [7], 79.3% in [8], 74.4% in experiment [9] and 73.9% in experiment [10].

With `C=C(C)[C@@H]1CCC[C@]2(C(=O)O)CC[C@]3(C)[C@@H](CC[C@@H]4[C@@]5(C)C/C(=C/c6ccncc6)C(=O)C(C)(C)[C@@H]5CC[C@]43C)[C@@H]12`, the growth in [1] was 20.9%; in experiment [2], 36.1%; in [3] it was 26.3%; in experiment [4], 50.4%; in experiment [5], 5.65% (active); in [6], 57.2%. Further, the growth is 16.6% in [7], 16.3% in experiment [8], 39.8% in experiment [9] and 6.51% (active) in experiment [10].

Take `CCSc1oc(C)nc1[P+](c1ccccc1)(c1ccccc1)c1ccccc1`: the growth in [1] was 20.6%; in experiment [2], 57.9%; in [3], 77%; in [4], 21.3%; in experiment [5], 16.8%; in experiment [6], 25.3%. In addition, the growth was 24.8% in experiment [7], 23.2% in [8], 56.6% in experiment [9] and -7.48% (active) in [10].

As to `CCCCNc1cc(-c2cn[nH]c2-c2cc(C)cc(OC)c2)nc(-c2cccnc2)n1`, the growth in experiment [1] was 101%; in experiment [2] it was 87.4%; in [3], 86.9%; in experiment [4] it was 95.6%; in [5], 99.7%; in [6], 68.2%. For the same molecule, the growth in experiment [7] is 81.2%; in [8], 94.3%; in experiment [9], 68.2%; in experiment [10], 99.5%.

In the case of `O=C(O)c1ccc(-c2ccc(/C=N/Nc3nc(Nc4ccccc4)nc(N4CCCCC4)n3)o2)cc1`, the growth is 62.2% in experiment [1]; 92.4% in [2]; 55.1% in [3]; 85% in experiment [4]; 52.8% in [5]; 35.1% in experiment [6]. Moreover, the growth in experiment [7] is 43%; in experiment [8], 63.5%; in experiment [9], 61.5%; in experiment [10] it was 83.2%.

Regarding `COc1ccc(-c2n[nH]c(=O)c3nc(NC(=S)Nc4ccc(Oc5ccccc5)cc4)sc23)cc1`, the growth was 99.7% in experiment [1]; 95.5% in experiment [2]; 101% in experiment [3]; 91% in experiment [4]; 101% in [5]; 90.1% in experiment [6]. The growth was 68.9% in [7], 86.7% in experiment [8], 102% in [9] and 113% in experiment [10].

`C#CCn1cnc2cnc(Nc3cccc(NC(=O)C=C)c3)nc21`: the growth in experiment [1] is 95.6% [6.25 µM]; in experiment [2] it was 78.8% [6.25 µM]; in [3], 96.1% [6.25 µM]; in experiment [4], 78.6% [6.25 µM]; in experiment [5], 90.6% [6.25 µM]; in experiment [6], 32.6% [6.25 µM]. Besides, the growth in experiment [7] is 71.4% [6.25 µM]; in experiment [8], 85.3% [6.25 µM]; in [9] it was 56.8% [6.25 µM]; in [10], 82.2% [6.25 µM].

As to `C=C1C(=O)O[C@H]2[C@H]1CC/C(COC(=O)NCc1ccc(Cn3c(=O)sn(-c4ccc(C#N)cc4)c3=O)cc1)=C\CC[C@@]1(C)O[C@@H]21`, the growth in experiment [1] was 78.2%; in experiment [2], 95.5%; in experiment [3] it was 104%; in experiment [4] it was 92.2%; in [5] it was 104%; in experiment [6], 26.1%. Besides, the growth in [7] is -28% (active); in experiment [8], 96.7%; in experiment [9], 66.1%; in [10], 38.1%.

Consider `CC1(C)CC[C@]2(C(=O)N[C@H](CO)Cc3ccccc3)CC[C@]3(C)C(=CC[C@@H]4[C@@]5(C)CCCNC(C)(C)[C@@H]5CC[C@]43C)[C@@H]2C1`, for which the growth in experiment [1] was 104%; in experiment [2], 91.1%; in [3] it was 95.3%; in experiment [4], 89%; in experiment [5], 78.3%; in experiment [6], 26.4%. The growth in [7] was 96.8%; in [8], 89.8%; in experiment [9], 65.5%; in experiment [10], 77.8%.

As to `C=C1C(=O)O[C@H]2[C@H]1CC/C(COC(=O)c1ccc(C(=O)O)s1)=C\CC[C@@]1(C)O[C@@H]21`, the growth in experiment [1] is 57.4%; in experiment [2], 41.9%; in [3] it was 68.2%; in experiment [4], 75%; in experiment [5], 30.6%; in experiment [6], 1.03% (active). For the same molecule, the growth in experiment [7] was -79.8% (active); in experiment [8] it was 80.3%; in [9], 41.6%; in experiment [10] it was -0.755% (active).
